# Assay results: PubChem BioAssay (NCATS)
# “And” between values parts separate entries of the source, which are not always exact repeats. Equal entries are not always repeated. Records with an inconclusive call do not appear. A call without a number means that no potency is given here. Unmarked numbers belong to inactive results. The source made the active and inactive calls. Unless noted, calls follow the shape of the dose curve; as a rule, active = well fitted curve in the direction sought with a large enough effect in the repeat runs; inconclusive = weak or mixed curves; inactive = no such curve, though single readings can be large; an effect the other way counts as inactive or inconclusive.
# Key:
# [1] = Primary qHTS for small molecule stabilizers of the endoplasmic reticulum resident proteome: Secreted ER Calcium Modulated Protein (SERCaMP) assay (AID 1508630; active = well fitted curve in the direction sought with a large enough effect; an effect the other way counts as inactive or inconclusive)
# In short: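 The SH-SY5Y reporter protocol was run at 3 concentrations up to 38.3 uM (primary) or 11 concentrations (follow-up): 16 h compound, 100 nM thapsigargin for 4 h, then extracellular luciferase luminescence.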
# [2] = A High-Content qHTS Against Drug Library for the Identification of Small Molecules that Inhibit DYT1 Early Onset Primary Dystonia-Associated Cell Pathology (AID 1645839; calls by dose curve; also: series mostly up to about 46 µM)
# In short: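 Cells were seeded and left for 24 h, then dosed with compound alongside tetracycline induction of mutant EGFP-TorsinA. They were incubated for 48 h, fixed in 4% paraformaldehyde, permeabilized and imaged for mislocalization (%pathology) and cell count.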
# [3] = target: Cytochrome P450 2D6 (Homo sapiens) (UniProt P10635); assay: Cytochrome P450 family 2 subfamily D member 6 (CYP2D6) small molecule antagonists: luciferase biochemical (cell-free) qHTS assay (AID 1645840); also: nearly all actives have a fitted effect of over 55% in size; also: potency is read from the fitted curve at half-maximal effect; as to activity change, negative = inhibition: series mostly up to about 57 µM
# In short: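 P450-Glo CYP2D6 system: proluciferin substrate converted by enzyme to luciferin, read by luminescence proportional to activity. Enzyme-substrate mix with compound 10 min at room temperature, then NADPH regeneration 1 h before detection reagent.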
# [4] = target: Cytochrome P450 2C9 (Homo sapiens) (UniProt P11712); assay: Cytochrome P450 family 2 subfamily C member 9 (CYP2C9) small molecule antagonists: luciferase biochemical (cell-free) qHTS assay (AID 1645842); also: nearly all actives have a fitted effect of over 55% in size; also: potency is read from the fitted curve at half-maximal effect; as to activity change, negative = inhibition: series mostly up to about 57 µM
# In short: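 P450-Glo CYP2C9 system: proluciferin substrate with enzyme in mix containing 0.4% BSA, 10 min at room temperature, then NADPH regeneration solution added and incubated 1 h at 37C. Detection reagent stopped reaction; luminescence read after 20 min as RLU.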
# Papain (Carica papaya) = Papain (Carica papaya) (UniProt P00784); assay: Primary qHTS assay for inhibitors of the protease papain (AID 1645873; active = well fitted curve in the direction sought with a large enough effect; an effect the other way counts as inactive or inconclusive;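 also: papain turnover of Z-FR-AMC read as the AMC fluorescence gain over 10 min; series mostly up to about 50 µM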)
# [5] = target: Cytochrome P450 3A4 (Homo sapiens) (UniProt P08684); assay: Cytochrome P450 family 3 subfamily A member 4 (CYP3A4) small molecule antagonists: luciferase qHTS assay (AID 1645841); also: nearly all actives have a fitted effect of over 45% in size
# In short: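 P450-Glo CYP3A4 enzyme with proluciferin substrate preincubated 10 min with compound at room temperature, then NADPH regeneration 1 h. Luciferin detection reagent added for 20 min; luminescence recorded. Ketoconazole positive control.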
# [6] = target: N-terminal Xaa-Pro-Lys N-methyltransferase 1 (Homo sapiens) (UniProt Q9BV86); assay: Confirmatory qHTS for Inhibitors of N-terminal methyltransferase 1 (NTMT1): MTaseGlo Assay (AID 1645874; active = well fitted curve in the direction sought with a large enough effect; an effect the other way counts as inactive or inconclusive; also: potency is read from the fitted curve at half-maximal effect; nearly all actives have a fitted effect of over 65% in size); conditions: NTMT1 enzyme, MTase-Glo SAH luminescence
# In short: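 Room-temperature NTMT1 reaction, 30 min, with 100 uM SAM and 1 uM SPKRIA substrate; enzyme 125 nM. Read-out: MTase-Glo luminescence, normalized to no-enzyme and DMSO controls.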
# Papain (Carica papaya), sequence (P00784 whole entry, looked up): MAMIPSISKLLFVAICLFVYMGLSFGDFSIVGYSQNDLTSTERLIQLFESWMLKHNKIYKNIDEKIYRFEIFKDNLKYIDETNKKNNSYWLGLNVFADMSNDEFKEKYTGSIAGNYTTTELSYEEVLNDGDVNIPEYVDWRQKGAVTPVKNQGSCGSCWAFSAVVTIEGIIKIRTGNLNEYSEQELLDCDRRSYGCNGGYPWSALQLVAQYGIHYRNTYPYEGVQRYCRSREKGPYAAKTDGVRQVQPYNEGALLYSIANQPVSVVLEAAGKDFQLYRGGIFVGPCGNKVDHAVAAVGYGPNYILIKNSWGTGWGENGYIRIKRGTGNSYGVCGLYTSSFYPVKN
# Cytochrome P450 2C9 (Homo sapiens), sequence (P11712 whole entry, looked up): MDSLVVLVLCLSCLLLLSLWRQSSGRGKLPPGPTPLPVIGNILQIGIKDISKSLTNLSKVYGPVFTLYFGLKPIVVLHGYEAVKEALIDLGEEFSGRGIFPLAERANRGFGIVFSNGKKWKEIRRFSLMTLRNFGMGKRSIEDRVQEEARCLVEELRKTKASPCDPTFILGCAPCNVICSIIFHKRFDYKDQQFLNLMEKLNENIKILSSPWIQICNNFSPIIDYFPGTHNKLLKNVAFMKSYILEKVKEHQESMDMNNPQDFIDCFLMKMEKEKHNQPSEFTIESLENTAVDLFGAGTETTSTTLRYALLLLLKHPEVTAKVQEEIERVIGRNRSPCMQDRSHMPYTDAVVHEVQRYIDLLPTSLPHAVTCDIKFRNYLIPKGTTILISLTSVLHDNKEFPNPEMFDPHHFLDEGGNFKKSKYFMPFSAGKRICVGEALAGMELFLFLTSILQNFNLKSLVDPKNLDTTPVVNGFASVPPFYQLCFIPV
# Cytochrome P450 2D6 (Homo sapiens), sequence (P10635 whole entry, looked up): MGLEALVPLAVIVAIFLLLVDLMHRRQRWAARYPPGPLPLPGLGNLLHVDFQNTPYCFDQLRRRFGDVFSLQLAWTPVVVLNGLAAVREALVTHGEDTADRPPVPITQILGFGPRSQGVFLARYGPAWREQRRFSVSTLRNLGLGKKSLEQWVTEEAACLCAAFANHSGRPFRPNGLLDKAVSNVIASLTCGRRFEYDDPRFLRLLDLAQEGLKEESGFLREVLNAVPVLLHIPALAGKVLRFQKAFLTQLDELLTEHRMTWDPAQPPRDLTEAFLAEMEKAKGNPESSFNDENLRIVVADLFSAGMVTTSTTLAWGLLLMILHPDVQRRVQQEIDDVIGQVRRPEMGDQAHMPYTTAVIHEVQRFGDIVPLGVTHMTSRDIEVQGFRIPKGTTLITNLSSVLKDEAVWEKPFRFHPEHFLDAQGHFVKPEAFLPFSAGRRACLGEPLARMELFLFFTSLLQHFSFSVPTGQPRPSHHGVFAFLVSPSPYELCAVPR
# N-terminal Xaa-Pro-Lys N-methyltransferase 1 (Homo sapiens), sequence (Q9BV86 whole entry, looked up): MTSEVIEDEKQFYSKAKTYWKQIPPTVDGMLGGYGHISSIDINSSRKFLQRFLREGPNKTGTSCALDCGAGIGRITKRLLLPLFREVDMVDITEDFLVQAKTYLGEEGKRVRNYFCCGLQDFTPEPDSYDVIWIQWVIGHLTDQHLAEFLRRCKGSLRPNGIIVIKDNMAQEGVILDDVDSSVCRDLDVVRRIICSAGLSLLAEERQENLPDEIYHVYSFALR
# Cytochrome P450 3A4 (Homo sapiens), sequence (P08684 whole entry, looked up): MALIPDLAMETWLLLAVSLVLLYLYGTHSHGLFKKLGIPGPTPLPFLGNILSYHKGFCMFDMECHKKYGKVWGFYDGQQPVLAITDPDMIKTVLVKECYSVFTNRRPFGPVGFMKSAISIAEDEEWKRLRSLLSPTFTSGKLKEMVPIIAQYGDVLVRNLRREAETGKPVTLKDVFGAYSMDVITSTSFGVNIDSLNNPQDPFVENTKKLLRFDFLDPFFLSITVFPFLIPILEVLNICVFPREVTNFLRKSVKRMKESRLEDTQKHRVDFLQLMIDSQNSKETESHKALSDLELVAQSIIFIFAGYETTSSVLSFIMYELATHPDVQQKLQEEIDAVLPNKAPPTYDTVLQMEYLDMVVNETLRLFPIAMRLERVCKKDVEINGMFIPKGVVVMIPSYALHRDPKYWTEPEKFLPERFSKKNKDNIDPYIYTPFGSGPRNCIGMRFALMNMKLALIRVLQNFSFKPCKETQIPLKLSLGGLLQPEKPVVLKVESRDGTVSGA
smiles,measurement,setting,value
O=C(OCc1ccccc1)c1ccccc1,Potency,[1],inactive
same,Potency,[2],inactive
same,Potency,[3],inactive
same,Potency,[4],inactive
Cc1c(N)c(=O)n(-c2ccccc2)n1C,Potency,[1],inactive
same,Potency,[2],inactive
same,Potency,[3],inactive
O=C(CCN1CCN(CCO)CC1)N1c2ccccc2Sc2ccc(C(F)(F)F)cc21,Potency,[1],inactive
same,Potency,[2],inactive
same,Potency,[3],inactive
same,Potency,[4],inactive
CCCCCCCC/C=C/C(=O)O,Potency,[1],inactive
same,Potency,[2],inactive
same,Potency,[3],inactive
same,Potency,[4],inactive
COc1cc2c3cc1Oc1cc(ccc1O)C[C@@H]1c4c(cc(OC)c(O)c4Oc4ccc(cc4)C[C@@H]3N(C)CC2)CC[N+]1(C)C,Potency,[1],inactive
same,Potency,[2],inactive
same,Potency,[3],inactive
same,Potency,[4],inactive
CC(C(=O)O)c1ccc(C(=O)c2cccs2)cc1 (stereo unspecified),Potency,[1],inactive
same,Potency,[2],inactive
same,Potency,[3],inactive
same,Potency,[4],7.76 µM (active)
O=C(O)c1ccccc1Nc1cccc(C(F)(F)F)c1,Potency,[1],inactive
same,Potency,[3],inactive
same,Potency,[4],inactive
O=C(O)Cc1cccc(-c2cc(CCCCCCc3ccc(O[C@H]4O[C@H](CO)[C@@H](O)[C@H](O)[C@@H]4O)c(-c4cccc(CC(=O)O)c4)c3)ccc2O[C@H]2O[C@H](CO)[C@@H](O)[C@H](O)[C@@H]2O)c1,"activity change, negative = inhibition",[1],-18.9% [at 0.478 µM]
same,"% pathology change, negative = correction",[2],-6.26% [at 0.369 µM]
same,"activity change, negative = inhibition",[3],-6.59% [at 0.91 µM]
same,"activity change, negative = inhibition",[4],11.7% [at 0.91 µM]
CN1CC(=O)N/C1=N/C(=O)Nc1cccc(Cl)c1,Potency,[1],inactive
same,Potency,[2],inactive
same,Potency,[4],inactive
same,Potency,Papain (Carica papaya),inactive
C[N+]1(C)[C@@H]2CC(OC(=O)[C@H](CO)c3ccccc3)C[C@H]1[C@@H]1O[C@@H]12 (stereo partly specified),Potency,[1],inactive
same,Potency,[2],inactive
same,Potency,[3],inactive
c1ccc2sc(SSc3nc4ccccc4s3)nc2c1,Potency,[1],inactive
same,Potency,[2],inactive
same,Potency,[3],inactive
same,Potency,[4],9.52 µM (active)
O=C(Nc1ccc(C(=O)O)c(O)c1)c1ccccc1,Potency,[1],inactive
same,Potency,[2],inactive
same,Potency,[3],13.8 µM (active)
CCCSc1ccc2nc(NC(=O)OC)[nH]c2c1,Potency,[1],inactive
same,Potency,[3],inactive
same,Potency,[4],inactive
COC(=O)C1=C(C)NC(C)=C(C(=O)OCC(C)=O)C1c1ccccc1[N+](=O)[O-] (stereo unspecified),Potency,[1],inactive
same,Potency,[2],inactive
same,Potency,[4],8.71 µM (active)
Cc1ccc(O)c(-n2nc3ccccc3n2)c1,Potency,[1],inactive
same,Potency,[2],inactive
same,Potency,[4],4.36 µM (active)
CN(C)[C@@H]1C(=O)C(C(=O)NCN2CCCC2)=C(O)[C@@]2(O)C(=O)C3=C(O)c4c(O)cccc4[C@@](C)(O)C3C[C@@H]12 (stereo partly specified),Potency,[1],inactive
same,Potency,[2],inactive
same,Potency,[4],inactive
CN1CCN(c2cc3c(nn2)Oc2ccccc2N3C)CC1,Potency,[1],inactive
same,Potency,[2],inactive
same,Potency,[3],inactive
same,Potency,[4],inactive
COc1ccnc2c1CCCCC2S(=O)c1nc2ccccc2[nH]1 (stereo unspecified),Potency,[1],inactive
same,Potency,[2],inactive
same,Potency,[3],0.347 µM (active)
same,Potency,[4],9.77 µM (active)
Cc1c(Nc2ncccc2C(=O)O)cccc1C(F)(F)F,Potency,[1],inactive
same,Potency,[3],inactive
same,Potency,[4],inactive
CCC1C(=O)OCC1Cc1cncn1C (stereo unspecified),Potency,[1],inactive
same,Potency,[2],inactive
same,Potency,[3],inactive
same,outcome,[5],inactive
same,Potency,[4],inactive
same,Potency,Papain (Carica papaya),inactive
CCCCCCCCCCCCCCCC(=O)OC(C)C,Potency,[1],inactive
same,Potency,[2],inactive
same,Potency,[4],inactive
CCCCCCOc1ccccc1C(N)=O,Potency,[1],inactive
same,Potency,[2],inactive
same,Potency,[4],8.71 µM (active)
O=C(O)Cc1ccc(-c2ccccc2)cc1,Potency,[1],inactive
same,Potency,[2],inactive
same,Potency,[3],inactive
same,Potency,[4],inactive
CNC(=O)c1c(I)c(NC(=O)CCCCC(=O)Nc2c(I)c(C(=O)O)c(I)c(C(=O)NC)c2I)c(I)c(C(=O)O)c1I,Potency,[1],inactive
same,Potency,[2],inactive
same,Potency,[3],inactive
same,Potency,[4],inactive
Cc1cc(O)c2ccccc2c1O,Potency,[1],inactive
same,Potency,[3],11 µM (active)
C#C[C@]1(O)CC[C@H]2[C@@H]3CCc4cc(O)ccc4[C@H]3CC[C@@]21C,Potency,[1],inactive
same,Potency,[3],inactive
c1ccc2sc(SN3CCOCC3)nc2c1,Potency,[1],inactive
same,Potency,[2],inactive
same,Potency,[3],inactive
same,Potency,[4],10.7 µM (active) and 15.5 µM (active)
Clc1ccccc1-c1nc(-c2ccncc2)no1,Potency,[1],inactive
same,Potency,[2],inactive
same,Potency,[3],3.47 µM (active)
same,Potency,[4],5.49 µM (active)
same,Potency,[6],25.1 µM (active)
Cc1[nH]cnc1CN1CCc2c(c3ccccc3n2C)C1=O,Potency,[1],inactive
same,Potency,[2],inactive
same,Potency,[3],7.76 µM (active)
same,Potency,[4],1.55 µM (active)
CC(C)(C)c1nnc(NS(=O)(=O)c2ccc(N)cc2)s1,Potency,[1],inactive
same,Potency,[2],inactive
same,Potency,[3],inactive
same,Potency,[4],inactive
Cc1nc2ccccc2n1Cc1ccc(Cl)cc1,Potency,[1],inactive
same,Potency,[2],inactive
same,Potency,[3],7.76 µM (active)
same,Potency,[4],11 µM (active)
c1ccc(CCNc2nc(-c3ccccc3)cs2)cc1,Potency,[1],inactive
same,Potency,[2],inactive
same,Potency,[3],5.49 µM (active)
same,Potency,[4],5.49 µM (active)
